For 35 compounds, composite z-score results are on record in PubChem BioAssay.

The target in this assay is Neurogenic locus notch homolog protein 2 (Homo sapiens) (UniProt Q04721). Kind of assay: small molecules binding Notch2 protein – biochemical, small-molecule microarray, 635 nm fluorescence, stem cell growth factors, primary screen (AID 1073). Conditions: higher = more signal.
Neurogenic locus notch homolog protein 2 (Homo sapiens), sequence (Q04721 whole entry, looked up): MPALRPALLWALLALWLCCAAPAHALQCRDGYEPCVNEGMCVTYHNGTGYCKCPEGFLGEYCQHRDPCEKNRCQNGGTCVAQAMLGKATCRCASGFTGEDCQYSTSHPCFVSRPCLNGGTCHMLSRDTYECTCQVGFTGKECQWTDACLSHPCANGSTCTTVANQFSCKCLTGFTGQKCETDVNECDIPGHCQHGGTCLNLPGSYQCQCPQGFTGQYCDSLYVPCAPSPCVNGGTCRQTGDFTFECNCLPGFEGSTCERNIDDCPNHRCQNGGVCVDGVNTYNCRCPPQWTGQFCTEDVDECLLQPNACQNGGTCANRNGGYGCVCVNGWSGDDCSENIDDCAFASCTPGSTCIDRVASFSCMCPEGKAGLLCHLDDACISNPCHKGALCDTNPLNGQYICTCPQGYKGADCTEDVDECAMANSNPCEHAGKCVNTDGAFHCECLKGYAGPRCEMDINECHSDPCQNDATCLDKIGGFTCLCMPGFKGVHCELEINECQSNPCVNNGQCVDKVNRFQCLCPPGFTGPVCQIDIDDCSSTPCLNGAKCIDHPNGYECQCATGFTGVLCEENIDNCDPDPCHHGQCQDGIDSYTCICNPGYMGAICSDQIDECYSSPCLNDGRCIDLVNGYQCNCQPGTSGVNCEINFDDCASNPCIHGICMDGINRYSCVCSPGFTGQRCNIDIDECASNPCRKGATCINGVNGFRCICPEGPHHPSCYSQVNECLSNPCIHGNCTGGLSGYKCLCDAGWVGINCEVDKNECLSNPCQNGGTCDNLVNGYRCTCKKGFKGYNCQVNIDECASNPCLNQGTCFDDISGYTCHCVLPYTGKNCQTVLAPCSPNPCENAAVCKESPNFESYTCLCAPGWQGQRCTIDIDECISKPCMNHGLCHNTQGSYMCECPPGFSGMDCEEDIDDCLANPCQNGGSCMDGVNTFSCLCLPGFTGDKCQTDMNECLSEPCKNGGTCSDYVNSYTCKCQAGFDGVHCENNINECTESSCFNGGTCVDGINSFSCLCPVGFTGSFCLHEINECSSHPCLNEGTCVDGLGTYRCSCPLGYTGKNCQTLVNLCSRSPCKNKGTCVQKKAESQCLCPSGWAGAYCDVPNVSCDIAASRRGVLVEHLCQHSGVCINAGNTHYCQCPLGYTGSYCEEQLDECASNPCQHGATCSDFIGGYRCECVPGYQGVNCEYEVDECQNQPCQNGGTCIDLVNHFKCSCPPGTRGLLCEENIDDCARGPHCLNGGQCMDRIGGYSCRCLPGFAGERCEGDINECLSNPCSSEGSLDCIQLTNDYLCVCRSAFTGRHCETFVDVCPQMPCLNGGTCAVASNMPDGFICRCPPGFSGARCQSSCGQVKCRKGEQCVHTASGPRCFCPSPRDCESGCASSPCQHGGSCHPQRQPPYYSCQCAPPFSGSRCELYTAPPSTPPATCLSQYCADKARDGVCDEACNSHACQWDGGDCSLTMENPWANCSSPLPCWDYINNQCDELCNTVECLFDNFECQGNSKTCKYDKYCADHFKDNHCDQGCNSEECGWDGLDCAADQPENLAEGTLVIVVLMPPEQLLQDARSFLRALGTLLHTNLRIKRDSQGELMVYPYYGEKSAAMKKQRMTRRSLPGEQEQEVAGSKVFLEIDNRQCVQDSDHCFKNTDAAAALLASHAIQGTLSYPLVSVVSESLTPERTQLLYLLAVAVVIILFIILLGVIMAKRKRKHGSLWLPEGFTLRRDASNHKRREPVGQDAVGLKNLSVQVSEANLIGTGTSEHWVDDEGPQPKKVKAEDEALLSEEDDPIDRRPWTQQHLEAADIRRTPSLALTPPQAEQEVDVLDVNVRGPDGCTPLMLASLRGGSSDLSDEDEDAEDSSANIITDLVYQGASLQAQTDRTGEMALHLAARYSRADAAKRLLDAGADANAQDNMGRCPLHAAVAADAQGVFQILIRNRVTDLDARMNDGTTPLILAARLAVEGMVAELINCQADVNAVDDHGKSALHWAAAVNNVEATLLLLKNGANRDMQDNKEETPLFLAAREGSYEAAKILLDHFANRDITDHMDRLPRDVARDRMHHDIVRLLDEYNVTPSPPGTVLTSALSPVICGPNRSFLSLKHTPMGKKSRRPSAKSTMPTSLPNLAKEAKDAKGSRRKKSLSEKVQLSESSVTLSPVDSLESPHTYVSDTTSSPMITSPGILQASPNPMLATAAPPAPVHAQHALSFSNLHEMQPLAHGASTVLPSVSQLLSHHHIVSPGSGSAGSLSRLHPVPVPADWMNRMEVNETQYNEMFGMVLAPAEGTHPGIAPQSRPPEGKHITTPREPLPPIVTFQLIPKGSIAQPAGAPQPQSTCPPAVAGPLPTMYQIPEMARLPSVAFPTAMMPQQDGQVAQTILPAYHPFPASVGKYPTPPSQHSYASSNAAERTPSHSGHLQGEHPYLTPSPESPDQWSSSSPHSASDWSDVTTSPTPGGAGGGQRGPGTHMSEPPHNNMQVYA
The compound `C=C(/C(=C/C[C@H](OC(C)=O)c1ccccc1OCCO)c1cc(C(=O)OC)ccc1OC)C(C)C` registered a composite z-score of -0.0413.

As to `C[N+](C)(C)CCCC[C@@H]1NC(=O)[C@H]2C[C@@H](C(=O)NCCCCCCN)[C@@H](c3ccc(O)cc3)N2C1=O`, the composite z-score is 1.27.

The compound `COc1ccccc1CN1C(=O)c2ccccc2[C@](Cc2ccccc2I)(C(=O)NCC(F)(F)F)[C@@H]1c1ccc(CO)cc1` showed a composite z-score of 0.981.

Compound `O=C(NCc1ccccc1)[C@@H]1c2ccccc2C(=O)N(Cc2ccccc2C(F)(F)F)[C@H]1c1ccc(CO)cc1` registered a composite z-score of -0.927.

Consider `COC(=O)[C@H](Cc1ccccc1)N1CC(/C=C/C2CC2)=C[C@H]1[C@H](O)Cc1ccccc1`, for which the composite z-score was found to be 0.34.

`CCOC(=O)C1=CC[C@@H](c2ccc(OCc3ccccc3)c(OC)c2)N(S(=O)(=O)c2ccc(C)cc2)[C@H]1c1ccc(SC)cc1` returned a composite z-score of 1.54.

`COc1cccc(/C=C/C=O)c1` had a composite z-score of 0.367.

As to `CC(=O)NCCCC[C@@H]1NC(=O)[C@H]2C[C@@H](C(=O)NCCCC[N+](C)(C)C)[C@@H](c3cccc(OCCO)c3)N2C1=O`, the composite z-score is 0.165.

`O=C1C2C=CC(C(O)c3ccccc3)N(Nc3ccccc3F)C2C(=O)N1c1ccccc1` (stereo not given) came in with a composite z-score of 0.99.

`CCOC(=O)C[C@H]1[C@H](OC(=O)c2ccccc2-c2ccccc2)[C@@H](NC(=O)c2ccc(-c3ccccc3)cc2)c2cc(OCCCO)ccc2N1C(=O)c1ccc2ccccc2n1`: the composite z-score came to 0.75.

The compound `CO[C@]12C=C(Br)[C@@H](C[C@@H]1c1cccc(C)c1)[C@@]1(CO1)C2=O` gave a composite z-score of -0.217.

Compound `[N-]=[N+]=Nc1ccccc1[C@@H]1OC(c2ccc(OCCCO)cc2)=N[C@]1(Cc1ccccc1)C(=O)NCC(O)CO` (stereo not given in full) registered a composite z-score of 0.138.

`COc1ccc([Si](C)(C)[C@@H]2[C@@H](CCn3cc([C@H](O)c4ccccc4)nn3)O[C@]3(C(=O)N(Cc4ccc(N5CCC5=O)cc4)c4ccccc43)[C@H]2C)cc1`: the composite z-score was -0.564.

The compound `C=CCC(OC(C)=O)[C@@H]1[C@@H](N(Cc2ccc(-c3cccc(C(F)(F)F)c3)o2)C(=O)c2ccc(C)cc2)c2cc(OCCCO)ccc2N1C(=O)c1ccc2ccccc2c1` (stereo not given in full) came in with a composite z-score of -0.204.

As for `C=CCC(OC(C)=O)[C@@H]1[C@@H](N(Cc2cccc3ccccc23)C(=O)Cc2ccc(F)cc2)c2cc(OCCCO)ccc2N1C(=O)c1ccc2ccccc2n1` (stereo not given in full), the composite z-score came out at 0.179.

The compound `C[C@H]1NC(=O)[C@@]23C(=O)N[C@@H](Cc4ccccc4)C2[C@H](C)[C@@]2(C)O[C@H]2C3/C=C/C/C=C\CNC(=O)[C@H](Cc2ccccc2)NC1=O` (stereo not given in full) gave a composite z-score of -0.158.

Compound `CCCCCCCCCCC(O)C1C=CC2C(=O)N(C)C(=O)C2N1Nc1ccc([N+](=O)[O-])cc1[N+](=O)[O-]` (stereo not given) registered a composite z-score of 1.55.

Compound `NCCCCCCNC(=O)[C@@H]1C[C@@H]2C(=O)N[C@@H](CCCCN)C(=O)N2[C@@H]1c1cccc(OCCO)c1` came in with a composite z-score of 0.303.

For the compound `N#Cc1ccc(C(O)C2C=CC3C(=O)N(c4ccccc4)C(=O)C3N2Nc2ccccc2)cc1` (stereo not given), the composite z-score turned out to be 1.32.

`CC1=C([C@H](O)CCc2ccccc2)[C@H](CO)[C@@H]2C(=O)N(C)C(=O)[C@@H]2C1`: the composite z-score worked out at 0.451.

As to `CCOC(=O)C1=CC[C@@H](c2cccc(Cl)c2)N(S(=O)(=O)c2ccc(C)cc2)C1`, the composite z-score was determined as 0.0142.

Take `COCCOC(=O)N1C(=O)[C@@]2(c3cc(C#Cc4ccc(OC)cc4)ccc31)[C@H](C(=O)Nc1nc3ccccc3s1)[C@H]1C(=O)O[C@H](c3ccccc3)[C@H](c3ccccc3)N1[C@@H]2c1ccc(O)cc1`: the composite z-score was found to be 1.06.

In turn, `COc1ccc(C#Cc2ccc3c(c2)[C@]2(C(=O)N3)[C@H](c3ccc(O)cc3)N3[C@H](c4ccccc4)[C@H](c4ccccc4)OC(=O)[C@H]3[C@@H]2C(=O)O)cc1` came in with a composite z-score of 0.761.

Consider `CC(C)C[C@@H]1NC(=O)[C@@H]2C[C@H](C(=O)NCCCCCN)[C@H](c3ccc(O)cc3)N2C1=O`, for which the composite z-score was 0.727.

Compound `CN1C(=O)C2C=CC(C(O)c3ccc(F)cc3)N(Nc3ccccc3)C2C1=O` (stereo not given) registered a composite z-score of 1.24.

`CCC[C@@H]1C[C@@]1(CCC)[C@@H](NC(=O)OCc1ccccc1)c1ccc(-c2ccccc2)cc1` showed a composite z-score of -0.527.

As for `COc1ccc(NC(=O)O[C@H]2[C@H](OC(=O)Nc3ccccc3)[C@H](OC(=O)Nc3ccccc3)[C@@H](OC)O[C@@H]2CO)cc1`, the composite z-score was determined as 1.15.

Take `CC(C)[Si](C#C[Si](C(C)C)(C(C)C)C(C)C)(O[C@H](C)c1cn([C@H](CO)Cc2ccccc2)nn1)C(C)C`: the composite z-score is 0.203.

For `[N-]=[N+]=NCc1ccccc1[C@@H]1OC(c2ccc(OCCCO)cc2)=N[C@]1(CCS(=O)(=O)c1ccccc1)C(=O)NCC(O)CO` (stereo not given in full), the composite z-score worked out at 1.53.

Take `CCC(CC)C(O)C1C=CC2C(=O)N(c3ccccc3)C(=O)C2N1Nc1ccc(C(C)C)cc1` (stereo not given): the composite z-score is 1.64.

The compound `C=C(C)C1CCC(C(O)C2C=CC3C(=O)N(C)C(=O)C3N2N2CCCCC2)CC1` (stereo not given) displayed a composite z-score of 1.62.

As for `O=C1NC(=O)C2C1C=CC(C(O)c1cccc3ccccc13)N2Nc1ccc(Cl)cc1Cl` (stereo not given), the composite z-score was determined as 1.49.

For the compound `C=CCOC(=O)[C@H]1[C@@H]2C(=O)O[C@@H](c3ccccc3)[C@@H](c3ccccc3)N2[C@@H](c2ccc(OCCOC(=O)[C@@H]3C[C@@H]4C(=O)N[C@@H](CCCCN(C)C)C(=O)N4[C@@H]3c3ccc(O)cc3)cc2)[C@]12C(=O)Nc1ccccc12`, the composite z-score was determined as 0.69.

As for `CCOC(=O)C1=CC[C@@H](c2ccccc2C(F)(F)F)N(S(=O)(=O)c2ccc(C)cc2)[C@H]1c1ccc(C#N)cc1`, the composite z-score was determined as 1.36.

`CCCNC(=O)[C@@H]1c2ccccc2C(=O)N(C(C)C)[C@H]1c1ccc(CO)cc1` came in with a composite z-score of -0.664.
